# Assay results from PubChem BioAssay (NCATS).
# Where “and” joins values, the source holds several entries; their conditions need not be identical. Equal entries are not always repeated. Unmarked numbers belong to inactive results. Inconclusive results are not listed. Entries that show only a call come without a potency. Calls of active or inactive are those of the source. Unless noted, calls follow the shape of the dose curve; as a rule, active = well fitted curve in the direction sought with a large enough effect; inconclusive = small, poorly fitted or top-dose-only effect, or another doubt; inactive = no such curve, though single readings can be large; an effect the other way counts as inactive or inconclusive.
# How the values were obtained:
# [1] = qHTS assay for small molecule disruptors of the mitochondrial membrane potential - 1 hr assay (AID 651754; calls by dose curve; also: nearly all actives have a fitted effect of over 35% in size)
# Outline: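 Mitochondrial potential in living HepG2 cells after 1 hr compound treatment at 37C was read with Mito-MPS dye added for a further 30 min. Red aggregate and green monomer fluorescence were measured; loss of potential leaves dye as cytoplasmic monomers.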
# [2] = qHTS assay for small molecule disruptors of the mitochondrial membrane potential - 5 hr assay (AID 651755; calls by dose curve; also: nearly all actives have a fitted effect of over 40% in size)
# Outline: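 Membrane-potential dye readout: red aggregate (540 ex/590 em) versus green monomer (490 ex/535 em) fluorescence after 30 min dye loading, following 5 hr compound exposure at 37C of overnight-plated HepG2 cells.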
# [3] = biological target: Tumor necrosis factor (Homo sapiens) (UniProt P01375); test: qHTS assay to identify small molecules that stimulate Tumor Necrosis Factor-alpha (TNF-alpha) secretion (AID 651757; active = well fitted curve in the direction sought with a large enough effect in the signal ratio; the % refers to the signal ratio)
# Outline: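 Secreted TNF-alpha quantified by TR-FRET sandwich of two labeled anti-TNF-alpha antibodies, incubated 3 hr at room temperature. Preceded by 17 hr, 37 C compound treatment of THP-1 cells at 3000 cells/well.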
# [4] = qHTS assay to identify small molecules that stimulate interleukin-8 (IL-8) secretion (AID 651758; active = well fitted activation curve with a large enough effect in the signal ratio; the % refers to the signal ratio; also: potency is read from the fitted curve at half-maximal effect)
# Outline: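 Secreted IL-8 measured homogeneously by TR-FRET (two labelled anti-IL-8 antibodies, 1-3 h at room temperature) after a 16 h, 37 C compound treatment of THP-1 cells at 2000 cells/well.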
# [5] = qHTS assay for environmental chemicals that activate the Aryl hydrocarbon Receptor (AhR) signaling pathway (AID 651777); conditions: 1A2-DRE human hepatoma cells, luciferase, 24 h; activation: stronger effect = higher value; also: nearly all actives have a fitted effect of over 15% in size
# Outline: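 AhR activation is scored as a rise in luciferase from a stable DRE–CYP1A2 promoter construct in human hepatoma cells. Treatment lasts 24 hr at 37 C; detection uses One-Glo after 30 min at room temperature.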
# [6] = biological target: Peroxisome proliferator-activated receptor alpha (Homo sapiens) (UniProt Q07869); test: qHTS assay for small molecule agonists of the peroxisome proliferator-activated receptor alpha (PPARalpha) signaling pathway (AID 651778); conditions: PathHunter PPARalpha complementation, chemiluminescence, 6 h; stronger effect = higher value
# Outline: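 Chemiluminescence from complemented enzyme reported PPARalpha activation in cells after 6 hr of compound treatment at 37 C. The detection reagent was incubated for 60 min at room temperature, and compounds were scored as agonists.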
# [7] = biological target: Nuclear receptor ROR-gamma (Homo sapiens) (UniProt P51449); test: qHTS assay for small molecule antagonists of the retinoid-related orphan receptor gamma (ROR-gamma) signaling pathway (AID 651802); also: nearly all actives have a fitted effect of over 60% in size; also: potency is read from the fitted curve at half-maximal effect
# Outline: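 Luminescence (One-Glo, 30 min RT) measured 16 h after compound addition and doxycycline induction at 37C. Reporter: RORE-luciferase under TET-inducible ROR-gamma in CHO cells.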
# [8] = qHTS assay for small molecule agonists of the antioxidant response element (ARE) signaling pathway measured by Nrf2-dependant transcriptional activity (AID 720636; active = well fitted curve in the direction sought with a large enough effect in the repeat runs; an effect the other way counts as inactive or inconclusive;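 also: HepG2 cells with an ARE-driven luciferase reporter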)
# Outline: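 First, ARE-luc HepG2 cells attached for 6 hr at 37 C in 1% dialyzed FBS medium. Next, compound or DMSO was added and incubated 16 hr. Finally, ONE-Glo reagent was added and luminescence measured after 30 min.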
# [9] = qHTS assay for small molecule antagonists of the retinoid-related orphan receptor gamma (ROR-gamma) signaling pathway - cell viability counter screen (AID 720652; active = well fitted curve in the direction sought with a large enough effect in the repeat runs; an effect the other way counts as inactive or inconclusive;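 also: CHO reporter cells with doxycycline-induced ROR-gamma expression; series mostly up to about 92 µM; compound exposure lasted 16 hr before ATP read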)
# Outline: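 Cytotoxicity counter screen: intracellular ATP (CellTiter-Glo luminescence) measured in the doxycycline-induced CHO RORE-luciferase reporter line after 16 hr compound exposure at 37 C, 5% CO2.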
# [10] = qHTS assay for small molecule agonists of the antioxidant response element (ARE) signaling pathway measured by Nrf2-dependant transcriptional activity - cell viability counter screen (AID 720653; active = well fitted curve in the direction sought with a large enough effect in the repeat runs; an effect the other way counts as inactive or inconclusive); conditions: ARE-bla HepG2 viability, CellTiter-Glo ATP luminescence, 16 h; stronger effect = lower value
# Outline: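 Cytotoxicity counter screen: intracellular ATP quantified by CellTiter-Glo luminescence in the same ARE-bla HepG2 plates, after 16 h compound exposure and a 2 h beta-lactamase substrate step.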
# Peroxisome proliferator-activated receptor alpha (Homo sapiens), sequence (Q07869 whole entry, looked up): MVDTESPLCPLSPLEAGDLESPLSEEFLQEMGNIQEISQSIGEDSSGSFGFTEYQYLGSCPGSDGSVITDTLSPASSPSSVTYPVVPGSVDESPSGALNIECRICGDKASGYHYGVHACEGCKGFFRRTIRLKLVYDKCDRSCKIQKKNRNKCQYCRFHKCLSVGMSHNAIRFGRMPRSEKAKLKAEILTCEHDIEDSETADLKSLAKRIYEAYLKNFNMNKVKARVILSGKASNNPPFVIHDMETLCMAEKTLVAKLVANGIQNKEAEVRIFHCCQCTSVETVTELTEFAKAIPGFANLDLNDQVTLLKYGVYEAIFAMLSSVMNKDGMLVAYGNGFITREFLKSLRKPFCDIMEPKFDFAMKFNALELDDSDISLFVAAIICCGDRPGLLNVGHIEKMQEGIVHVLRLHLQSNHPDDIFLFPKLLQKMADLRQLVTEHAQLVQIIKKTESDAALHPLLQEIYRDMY
# Tumor necrosis factor (Homo sapiens), sequence (P01375 whole entry, looked up): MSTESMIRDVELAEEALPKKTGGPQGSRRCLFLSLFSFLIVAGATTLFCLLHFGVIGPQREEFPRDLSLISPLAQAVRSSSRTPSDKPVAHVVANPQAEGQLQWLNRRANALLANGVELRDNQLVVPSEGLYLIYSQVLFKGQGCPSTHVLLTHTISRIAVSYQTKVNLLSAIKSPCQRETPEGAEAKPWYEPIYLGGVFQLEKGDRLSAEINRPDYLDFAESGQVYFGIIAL
# Nuclear receptor ROR-gamma (Homo sapiens), sequence (P51449 whole entry, looked up): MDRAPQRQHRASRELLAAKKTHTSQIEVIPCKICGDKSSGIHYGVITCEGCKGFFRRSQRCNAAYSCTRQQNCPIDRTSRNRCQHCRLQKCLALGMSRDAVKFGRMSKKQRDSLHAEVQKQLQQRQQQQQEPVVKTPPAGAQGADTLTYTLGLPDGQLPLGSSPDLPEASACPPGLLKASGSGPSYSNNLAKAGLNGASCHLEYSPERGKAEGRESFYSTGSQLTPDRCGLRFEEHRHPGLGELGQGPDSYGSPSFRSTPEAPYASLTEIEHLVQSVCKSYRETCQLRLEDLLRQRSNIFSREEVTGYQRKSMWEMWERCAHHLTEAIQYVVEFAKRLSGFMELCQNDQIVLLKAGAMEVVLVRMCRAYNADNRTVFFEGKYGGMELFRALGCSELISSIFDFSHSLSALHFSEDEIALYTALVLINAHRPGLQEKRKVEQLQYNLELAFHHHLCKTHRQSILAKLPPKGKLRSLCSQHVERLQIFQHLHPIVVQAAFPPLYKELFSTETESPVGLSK
Compound,Potency [1],Potency [2],Potency [3],Potency [4],activation [5],max response [6],Potency [7],outcome [8],Potency [9],max response [10]
Cc1ccc(C)c(N)c1,inactive,inactive,inactive,inactive,-0.892%,7.66%,inactive,inactive,inactive,0.0142%
Nc1ccc(F)cc1F,inactive,inactive,inactive,inactive,-1.74%,7.65%,inactive,inactive,–,-3.09%
NC(=O)CCCCC(N)=O,inactive,inactive,inactive,inactive,-0.919%,-1.94%,inactive,inactive,inactive,-6.44%
O=[N+]([O-])c1cccc(C(F)(F)F)c1,inactive,inactive,inactive,inactive,0.319%,2.74%,inactive,inactive,inactive,14.6%
C=C(C)C(=O)OCC(C)O (stereo not drawn),inactive,inactive,inactive,inactive,0.365%,-1.16%,inactive,inactive,inactive,7.34%
Nc1cccc([N+](=O)[O-])c1,inactive,inactive,inactive,inactive,0.683%,-2.36%,inactive,inactive,inactive,11.8%
Cc1ccc(C(C)(C)C)cc1,inactive,inactive,inactive,inactive,-0.334%,3.18%,inactive,–,inactive,-0.19%
Nc1cc(S(=O)(=O)O)ccc1O,inactive,inactive,inactive,inactive,-0.613%,-7.35%,inactive,inactive,inactive,3.72%
OC/C(Br)=C(\Br)CO,inactive,inactive,inactive,inactive,-1.6%,-6.37%,inactive,inactive,inactive,1.49%
COC(=O)CC#N,inactive,inactive,inactive,inactive,-0.763%,-2.71%,inactive,inactive,–,-4.65%
CC1(N)CCC(C(C)(C)N)CC1 (stereo not drawn),inactive,inactive,inactive,inactive,-0.642%,0.74%,inactive,inactive,inactive,1.22%
Cc1ccccc1C#N,inactive,inactive,inactive,inactive,3.69%,-1.24%,inactive,inactive,inactive,-8.58%
Cc1cccc(C)c1[N+](=O)[O-],inactive,inactive,inactive,inactive,-1.35% and 15.8%,0.937% and 0.387%,inactive,inactive,inactive,-4.95% and -2.18%
Cc1ccc(CO)cc1,inactive,inactive,inactive,inactive,-1.15%,4.64%,inactive,inactive,inactive,-0.358%
O=C(O)c1ccc(Cl)c(Cl)c1,inactive,inactive,inactive,inactive,1.84%,-5.43%,inactive,inactive,inactive,-1.66%
CC(C)Cc1nccs1,inactive,inactive,inactive,inactive,1%,-1.04%,inactive,inactive,inactive,25.9%
CCCOCC(C)OCC(C)O (stereo not drawn),inactive,inactive,inactive,inactive,-2.16%,-1.53%,inactive,inactive,inactive,-10.5%
CC(C)=C1CCC(C)CC1=O (stereo not drawn),inactive,inactive,inactive,inactive,-0.665%,-4.55%,–,inactive,inactive,3.25%
Cc1ccc2ccccc2c1[N+](=O)[O-],inactive,inactive,inactive,inactive,1.24%,5.72%,inactive,inactive,–,14.1%
C[C@@H]1CC2(OC3C[C@@]4(C)C5=CC[C@H]6C(C)(C)C(O[C@@H]7OC[C@@H](O)[C@H](O)[C@H]7O)CC[C@@]67C[C@@]57CC[C@]4(C)C31)OC(O)C1(C)OC21 (stereo partly drawn),inactive,inactive,inactive,inactive,-0.875%,8.86%,21.1 µM (active),inactive,–,–
C=Cc1ccc(C=C)cc1,inactive,inactive,inactive,inactive,7.35%,-4.42%,inactive,inactive,inactive,-7.35%
CC(=O)c1ccccc1[N+](=O)[O-],inactive,inactive,inactive,inactive,-0.15%,-1%,inactive,inactive,–,-1.99%

Compound,Potency [1],Potency [2],Potency [3],Potency [4],activation [5],max response [6],Potency [7],outcome [8],Potency [9],max response [10]
O=C(O)c1ccc(C(=O)O)cc1,inactive,inactive,inactive,inactive,-0.394% and -1.3%,-2.31% and 0.244%,inactive,inactive,–,-2.71% and -15.5%
CC(C)=CCl,inactive,inactive,inactive,inactive,2.36%,0.634%,inactive,–,inactive,14.9%
O=C(O)c1ccccc1Cl,inactive,inactive,inactive,inactive,-2.05%,-0.83%,inactive,inactive,inactive,-0.91%
Cc1cc(C)cc([N+](=O)[O-])c1,inactive,inactive,inactive,inactive,0.689%,-0.421%,inactive,inactive,inactive,-11.8%
CC1=C(/C=C/C(C)=C/C=C/C(C)=C\C=O)C(C)(C)CCC1,inactive,inactive,inactive,0.422 µM (active),6.53%,1.33%,–,–,–,–
Cc1ccc(C)cc1,inactive,inactive,inactive,inactive,0.01%,-4.74%,inactive,inactive,inactive,-7.71%
CCOc1ccccc1N,inactive,inactive,inactive,inactive,-0.265%,-0.0098%,inactive,inactive,inactive,12.7%
Cc1cccc(C(=O)O)c1[N+](=O)[O-],inactive,inactive,inactive,inactive,1.97%,-1.91%,inactive,inactive,inactive,5.5%
Cc1ccccc1C=O,inactive,inactive,inactive,inactive,-0.786%,-2.49%,inactive,inactive,inactive,-9.4%
CCOc1cc(OCC)c(C(C)=O)cc1OCC,inactive,inactive,inactive,inactive,3.71%,0.501%,inactive,inactive,inactive,3.21%
CC(O)COC(C)(C)C (stereo not drawn),inactive,inactive,inactive,inactive,-0.0727%,-3.92%,inactive,inactive,inactive,7.93%
BrC/C=C/CBr,inactive,inactive,inactive,inactive,0.145%,3.19%,inactive,inactive,inactive,-9.49%
CCN(Cc1ccccc1)c1ccccc1,inactive,inactive,inactive,inactive,0.346%,3.08%,inactive,–,inactive,-1.24%
CC(=O)c1ccccn1,inactive,inactive,inactive,inactive,-0.723%,0.325%,inactive,inactive,inactive,5.72%
CCCCCCCCC,inactive,inactive,inactive,inactive,0.0249%,-0.317%,–,inactive,inactive,3.15%
CCOC(C)(C)C,inactive,inactive,inactive,inactive,-0.13%,-4.96%,inactive,inactive,inactive,-6.47%
CC(C)Nc1ccccc1,inactive,inactive,inactive,inactive,0.225%,-3.92%,inactive,inactive,inactive,-8.81%
CCNS(=O)(=O)c1ccc(C)cc1,inactive,inactive,inactive,–,-1.7%,-3.34%,inactive,inactive,inactive,-1.66%
CCN(C(=O)N(CC)c1ccccc1)c1ccccc1,inactive,inactive,inactive,–,-1.64%,-4.39%,inactive,inactive,inactive,-10.4%
CCOCCO,inactive,inactive,inactive,–,-0.327%,-5.75%,inactive,inactive,inactive,10.2%
O=C(O)c1ccc(CO)o1,inactive,inactive,inactive,–,-0.734%,15%,inactive,inactive,inactive,-10.4%
O=C(Cl)c1cccc([N+](=O)[O-])c1,inactive,inactive,inactive,inactive,–,-2.24%,inactive,–,inactive,-1.32%
